Calls of active or inactive are those of the source.
Experiments:
[1] = E. coli DRC41 culture turbidity changes, primary screen, E. coli filamentation inducer project, strain DRC41, OD650, 48 h (AID 1152);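 further: E. coli MC1000 strain DRC41 lacking acrAB efflux pump and sulA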; details: E. coli DRC41 (acrAB sulA), higher = more signal, called active from +8 up or from −8 down
[2] = small-molecule binders of probe aLefty1, primary screen, biochemical, small-molecule microarray, 635/667 nm fluorescence (AID 1153); details: higher = more signal;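 further: score merges spot fluorescence with signal-to-noise ratio from the scanned slide images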
[3] = PSAC antagonists in infected red cells, primary screen, cell-based, P. falciparum Indochina, OD700, 1 h (AID 1154); details: P. falciparum Indochina infected RBC osmotic lysis, higher = more signal, called active from +8 up or from −8 down
[4] = PSAC antagonists in infected red cells, primary screen, cell-based, P. falciparum Indochina, OD700, 2 h (AID 1155);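 further: lysis reports solute entry through the parasite surface anion channel PSAC; channel blockers reduce lysis of infected cells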; details: P. falciparum Indochina infected erythrocytes, osmotic lysis OD700; higher = more signal, called active from +8 up or from −8 down
[5] = osmotic lysis modulators in infected erythrocytes, primary screen, PSAC antagonist project, cell-based, P. falciparum Indochina, OD700, 3 h (AID 1156); details: higher = more signal, called active from +8 up or from −8 down
[6] = PSAC antagonists in infected red cells, primary screen, cell-based, P. falciparum Indochina, OD700, 18 h (AID 1157); details: P. falciparum Indochina infected erythrocytes, osmotic lysis OD700, 18 h; higher = more signal, called active from +8 up or from −8 down
[7] = modulators of S6 phosphorylation in cells, primary screen, cell-based, A549, cytoblot, luminescence, serum-stimulated (AID 1158); details: A549 phospho-S6 cytoblot, 5 h, higher = more signal;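 further: serum-stimulated A549 lung adenocarcinoma cells; signal is phosphorylated S6 detected by cytoblot immunostaining with HRP secondary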
[8] = target: NADPH oxidase 2 (Homo sapiens) (UniProt P04839); assay: NOX2-dependent H2O2 signal modulators, primary screen, NOX inhibitor project, cell-based, HEK293-NOX2, PMA-stimulated, Amplex Red fluorescence (AID 1159); details: 45 min, higher = more signal, called active from +8 up or from −8 down; further: test concentration not given here
Sequence of NADPH oxidase 2 (Homo sapiens) (P04839 whole entry, looked up): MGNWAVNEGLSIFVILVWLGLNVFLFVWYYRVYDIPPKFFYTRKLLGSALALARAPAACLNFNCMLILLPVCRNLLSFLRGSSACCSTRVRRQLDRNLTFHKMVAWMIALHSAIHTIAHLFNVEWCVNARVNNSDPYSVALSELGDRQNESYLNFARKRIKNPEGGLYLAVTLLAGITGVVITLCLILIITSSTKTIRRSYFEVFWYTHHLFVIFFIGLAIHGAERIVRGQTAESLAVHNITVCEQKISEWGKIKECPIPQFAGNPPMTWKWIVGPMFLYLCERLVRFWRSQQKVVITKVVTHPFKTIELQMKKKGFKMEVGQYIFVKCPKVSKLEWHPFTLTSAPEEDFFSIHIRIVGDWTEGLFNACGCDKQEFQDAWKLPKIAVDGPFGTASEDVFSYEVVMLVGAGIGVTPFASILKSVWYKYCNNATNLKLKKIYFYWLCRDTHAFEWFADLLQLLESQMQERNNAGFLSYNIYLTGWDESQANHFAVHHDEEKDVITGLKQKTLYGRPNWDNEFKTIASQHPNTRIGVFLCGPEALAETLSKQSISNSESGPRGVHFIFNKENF

[9] = target: NADPH oxidase 4 (Homo sapiens) (UniProt Q9NPH5); assay: NOX4-dependent H2O2 signal modulators, primary screen, NOX inhibitor project, cell-based, HEK293-NOX4, tetracycline-induced, Amplex Red fluorescence (AID 1160); details: 45 min, higher = more signal, called active from +8 up or from −8 down
Sequence of NADPH oxidase 4 (Homo sapiens) (Q9NPH5 whole entry, looked up): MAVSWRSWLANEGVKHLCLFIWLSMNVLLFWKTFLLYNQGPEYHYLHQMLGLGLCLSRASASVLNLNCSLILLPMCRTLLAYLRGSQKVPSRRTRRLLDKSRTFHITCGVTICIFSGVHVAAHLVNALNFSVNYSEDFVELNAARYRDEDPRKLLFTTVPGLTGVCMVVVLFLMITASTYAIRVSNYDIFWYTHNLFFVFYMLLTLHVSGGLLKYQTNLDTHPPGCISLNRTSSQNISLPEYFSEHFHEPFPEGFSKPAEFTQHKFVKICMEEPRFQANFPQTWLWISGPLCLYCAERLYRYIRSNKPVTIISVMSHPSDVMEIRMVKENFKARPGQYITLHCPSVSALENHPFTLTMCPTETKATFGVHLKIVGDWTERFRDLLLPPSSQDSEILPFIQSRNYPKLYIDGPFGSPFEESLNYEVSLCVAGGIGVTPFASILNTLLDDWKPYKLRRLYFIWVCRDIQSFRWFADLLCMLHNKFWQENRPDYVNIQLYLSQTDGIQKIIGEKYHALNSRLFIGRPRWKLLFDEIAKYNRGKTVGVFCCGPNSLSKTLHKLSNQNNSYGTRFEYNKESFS

[10] = target: NADPH oxidase 5 (Homo sapiens) (UniProt Q96PH1); assay: NOX5-dependent H2O2 signal modulators, primary screen, NOX inhibitor project, cell-based, HEK293-NOX5, Amplex Red fluorescence (AID 1161); details: HEK293-NOX5, ionomycin, 45 min, higher = more signal
Sequence of NADPH oxidase 5 (Homo sapiens) (Q96PH1 whole entry, looked up): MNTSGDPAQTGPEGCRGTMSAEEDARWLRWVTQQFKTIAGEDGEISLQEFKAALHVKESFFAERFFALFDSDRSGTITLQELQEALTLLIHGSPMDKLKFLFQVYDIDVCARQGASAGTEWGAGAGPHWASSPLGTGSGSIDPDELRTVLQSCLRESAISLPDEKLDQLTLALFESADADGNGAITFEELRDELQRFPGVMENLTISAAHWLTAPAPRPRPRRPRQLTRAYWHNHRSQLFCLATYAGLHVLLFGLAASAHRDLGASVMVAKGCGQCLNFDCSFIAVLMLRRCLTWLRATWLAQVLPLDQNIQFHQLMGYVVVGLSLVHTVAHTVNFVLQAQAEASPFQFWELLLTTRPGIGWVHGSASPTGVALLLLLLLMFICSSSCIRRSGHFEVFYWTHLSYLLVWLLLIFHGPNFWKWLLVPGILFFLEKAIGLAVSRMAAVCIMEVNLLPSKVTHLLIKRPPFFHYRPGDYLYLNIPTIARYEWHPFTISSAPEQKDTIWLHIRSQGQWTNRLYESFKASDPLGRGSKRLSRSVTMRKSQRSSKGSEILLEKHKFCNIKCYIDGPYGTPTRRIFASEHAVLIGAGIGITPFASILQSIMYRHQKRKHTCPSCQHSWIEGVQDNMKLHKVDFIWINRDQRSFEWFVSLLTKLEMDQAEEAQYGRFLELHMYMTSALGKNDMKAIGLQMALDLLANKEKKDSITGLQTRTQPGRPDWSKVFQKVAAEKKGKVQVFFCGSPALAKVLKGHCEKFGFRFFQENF

[11] = A549 cell viability effects, profiling panel, calcein-AM fluorescence, 48 h, basal (AID 1162); details: higher = more signal; further: test concentration not given here
[12] = adipocyte viability effects, profiling panel, cell-based, 3T3-L1 adipocytes, calcein-AM fluorescence, 48 h, basal (AID 1163); details: 3T3-L1 adipocytes viability, higher = more signal; further: test concentration not given here
[13] = HepG2 cell viability effects, profiling panel, calcein-AM fluorescence, 48 h, basal (AID 1164); details: higher = more signal; further: test concentration not given here
[14] = MM1S cell viability effects, profiling panel, calcein-AM fluorescence, 48 h, basal (AID 1165); details: higher = more signal;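 further: viability of MM1S multiple myeloma cells under basal unstimulated conditions; test concentration not given here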
[15] = basal RPMI8226 viability, no added stimulus, profiling panel, cell-based, calcein-AM fluorescence, 48 h, PK04 Diversity Set (AID 1166); details: RPMI8226 myeloma viability, higher = more signal;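 further: cells grown under basal conditions without added stimulus; test concentration not given here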
[16] = basal HepG2 mitochondrial membrane potential changes, profiling panel, cell-based, JC-1 fluorescence, 24 h, 100 nL compound (AID 1167); details: higher = more signal; further: test concentration not given here
[17] = basal 3T3-L1 adipocyte mitochondrial potential changes, profiling panel, cell-based, JC-1 fluorescence, 3T3-L1 adipocytes, 24 h, 100 nL compound (AID 1168); details: JC-1 mitochondrial fluorescence, higher = more signal, called active from +8 up or from −8 down; further: test concentration not given here
[18] = basal RPMI8226 mitochondrial membrane potential changes, profiling panel, cell-based, JC-1 fluorescence, 24 h, 100 nL compound (AID 1169); details: RPMI8226 myeloma, JC-1 mitochondrial potential fluorescence, higher = more signal; further: test concentration not given here
[19] = basal MM1S mitochondrial membrane potential changes, profiling panel, cell-based, JC-1 fluorescence, 24 h, 100 nL compound (AID 1170); details: higher = more signal; further: test concentration not given here
[20] = A549 lung cancer cell viability effects, profiling panel, resazurin fluorescence, 24 h, PK04 Diversity Set (AID 1171); details: higher = more signal, called active from +8 up or from −8 down; further: test concentration not given here

Row | Compound | z-score [1] | composite z-score [2] | z-score [3] | z-score [4] | z-score [5] | z-score [6] | z-score [7] | z-score [8] | z-score [9] | z-score [10] | z-score [11] | z-score [12] | z-score [13] | z-score [14] | z-score [15] | z-score [16] | z-score [17] | z-score [18] | z-score [19] | z-score [20]
1 | CC(C)C[C@@H]1NC(=O)[C@@H]2C[C@H](C(=O)NCCCCCCNC(=O)CS)[C@H](c3ccc(O)cc3)N2C1=O | 0.81 (inactive) | 0.197 | 4.25 (inactive) | -0.506 (inactive) | 0.75 (inactive) | -1.54 (inactive) | 0.0377 | 0.569 (inactive) | 0.943 (inactive) | -0.706 | 0.191 | 0.963 | -0.892 | -0.523 | 0.037 | -1.69 | -0.226 (inactive) | -0.684 | -0.391 | -0.399 (inactive)
2 | COC(=O)C[C@H]1O[C@]2(C(=O)N(C)c3ccccc32)[C@@H](C)[C@@H]1[Si](C)(C)c1ccccc1 | -0.297 (inactive) | 0.151 | 1.48 (inactive) | 0.405 (inactive) | 1.1 (inactive) | 0.0591 (inactive) | 0.252 | 0.767 (inactive) | 0.176 (inactive) | -1.11 | -0.843 | 1.01 | -1.05 | -0.344 | -0.0598 | -0.57 | 0.611 (inactive) | -0.0109 | 0.425 | 1.38 (inactive)
3 | CC(C)N1C(=O)[C@@]2(Cc3ccccc31)c1ccccc1C(=O)N(Cc1ccccc1C(F)(F)F)[C@H]2c1ccc(CO)cc1 | -0.49 (inactive) | -0.853 | 0.382 (inactive) | 0.596 (inactive) | 0.238 (inactive) | 0.501 (inactive) | -0.0346 | 0.449 (inactive) | -1.18 (inactive) | 0.56 | -0.262 | 0.523 | 0.133 | -0.895 | -1.27 | -0.77 | 0.109 (inactive) | 0.0301 | 1.03 | 0.752 (inactive)
4 | C[C@H]1C2[C@H](Cc3ccccc3)NC(=O)[C@]23C(=O)N[C@@H](Cc2ccccc2)C(=O)N2CCC[C@H]2C(=O)NC/C=C/CC/C=C/C3[C@@H]2O[C@]12C (stereo not given in full) | -0.488 (inactive) | 0.32 | 1.13 (inactive) | 0.186 (inactive) | 0.0233 (inactive) | 0.599 (inactive) | -0.191 | 1.25 (inactive) | 1.11 (inactive) | 1.25 | -0.168 | 1.18 | -0.512 | -0.132 | -0.876 | 1.11 | 0.308 (inactive) | 0.0536 | 0.793 | -0.0612 (inactive)
5 | CCOC(=O)C[C@H]1[C@H](OC(=O)c2ccc(-c3ccccc3)cc2)[C@@H](NC(=O)c2ccc(-c3ccccc3)cc2)c2cc(OCCCO)ccc2N1C(=O)c1ccccc1 | -0.825 (inactive) | 0.0437 | 0.744 (inactive) | 0.745 (inactive) | -0.392 (inactive) | 0.678 (inactive) | -0.0382 | 0.546 (inactive) | -1.29 (inactive) | -0.655 | -0.555 | -0.132 | -0.134 | 0.125 | -0.473 | 0.642 | -0.45 (inactive) | 0.812 | 0.0869 | -0.769 (inactive)
